Results published in the antibiotic and cytotoxicity screens of Wong et al. (2023).
The campaign covered roughly 39,000 compounds. About 1,500 (3.8%) were called active. For the sample, actives were picked, then their nearest neighbours and some compounds at random.

The compounds below were run on HSkMC (human skeletal muscle cells) (assay: cytotoxicity call (relative viability < 0.9)). Conditions: 10 µM.

Row | SMILES | cytotoxicity call
1 | C[C@H](CO)N1C[C@H](C)[C@H](CN(C)C(=O)Nc2ccc3c(c2)OCO3)OCCCC[C@H](C)Oc2ccc(NC(=O)CCC(F)(F)F)cc2C1=O | inactive
2 | C[C@H](NC(=O)[C@@H]1N[C@@H]2c3ccc(-c4ccc(C(=O)N(C)C)cc4)c(=O)n3C[C@@H]2[C@H]1CO)c1ccccc1 | inactive
3 | COc1ccccc1C#Cc1ccc2c(c1)O[C@H](CN(C)Cc1cncnc1)[C@H](C)CN([C@@H](C)CO)S2(=O)=O | inactive
4 | C[C@@H]1CN([C@H](C)CO)C(=O)Cc2cc(NS(=O)(=O)c3ccccc3)ccc2O[C@H]1CN(C)Cc1ccc(Oc2ccccc2)cc1 | inactive
5 | C[C@H](CO)N1C[C@H](C)[C@H](CN(C)S(=O)(=O)c2ccccc2)OCCCC[C@H](C)Oc2ccc(NS(C)(=O)=O)cc2C1=O | inactive
6 | COc1cc(/C=C/C(=O)N2CCC=CC2=O)cc(OC)c1OCCOCCOCCOCCC(=O)OC(C)(C)C | active
7 | C[C@@H]1CN([C@@H](C)CO)C(=O)c2cc(NS(=O)(=O)c3ccc(Cl)cc3)ccc2O[C@H]1CN(C)Cc1ccc(Oc2ccccc2)cc1 | inactive
8 | C[C@@H]1CN([C@@H](C)CO)C(=O)Cc2cc(NC(=O)Nc3ccc4c(c3)OCO4)ccc2O[C@H]1CN(C)Cc1ccc(Cl)c(Cl)c1 | inactive
9 | COc1cc2nccc(Oc3ccc(NC(=O)C4(C(=O)Nc5ccc(F)cc5)CC4)cc3)c2cc1OC | active
10 | CC1(C)[C@@H](OC(=O)CCC(=O)O)CC[C@]2(C)[C@H]3C(=O)C=C4[C@@H]5C[C@@](C)(C(=O)O)CC[C@]5(C)CC[C@@]4(C)[C@]3(C)CC[C@@H]12 | inactive
11 | COc1ccc(NC(=O)N(C)C[C@H]2Oc3c(NC(=O)Nc4ccc(C(F)(F)F)cc4)cccc3C(=O)N([C@H](C)CO)C[C@@H]2C)cc1 | inactive
12 | C[C@@H]1CCCCO[C@H](CN(C)S(=O)(=O)c2cccs2)[C@H](C)CN([C@@H](C)CO)C(=O)c2cc(NC(=O)c3ccccc3)ccc2O1 | inactive
13 | C[C@@H]1CCCCO[C@@H](CN(C)CC2CCCCC2)[C@H](C)CN([C@H](C)CO)C(=O)c2cc(NC(=O)Nc3cccc4ccccc34)ccc2O1 | active
14 | C[C@@H]1CN([C@H](C)CO)C(=O)c2c(c3ccccc3n2C)-c2ccccc2CO[C@H]1CN(C)Cc1ccccc1 | active
15 | O=C(C[C@@H]1CC[C@@H]2[C@H](COC[C@@H](O)CN2S(=O)(=O)c2ccc(F)cc2)O1)NCc1ccc(Cl)c(Cl)c1 | inactive
16 | COc1ccc(S(=O)(=O)Nc2ccc3c(c2)CC(=O)N([C@H](C)CO)C[C@@H](C)[C@@H](CN(C)Cc2ccc(Oc4ccccc4)cc2)O3)cc1 | active
17 | COc1ccc(S(=O)(=O)Nc2ccc3c(c2)C(=O)N([C@H](C)CO)C[C@H](C)[C@@H](CN(C)S(=O)(=O)c2ccc(OC)cc2)O3)cc1 | inactive
18 | C[C@H](CO)N1C[C@H](C)[C@H](CN(C)S(C)(=O)=O)Oc2c(NS(=O)(=O)c3cn(C)cn3)cccc2C1=O | inactive
19 | COc1ccccc1C#Cc1ccc2c(c1)O[C@@H](CN(C)C(C)=O)[C@@H](C)CN([C@H](C)CO)S2(=O)=O | inactive
20 | CO[C@H](C(=O)N(C)C[C@H]1OCc2ccccc2-c2c(n(C)c3ccccc23)C(=O)N([C@@H](C)CO)C[C@H]1C)c1ccccc1 | inactive
21 | C[C@@H]1CN([C@@H](C)CO)C(=O)c2cc(NC(=O)Nc3ccccc3)ccc2O[C@@H](C)CCCCO[C@H]1CN(C)S(=O)(=O)c1ccc(C(F)(F)F)cc1 | inactive

Row | SMILES | cytotoxicity call
22 | O=C(CCCCCCC(=O)N/N=C/c1cc(I)cc(I)c1O)NO | active
23 | CCS(=O)(=O)Nc1ccc2c(c1)/C(=C(/Nc1ccc(CN3CCCCC3)cc1)c1ccccc1)C(=O)N2 | active
24 | C[C@@H]1CN([C@H](C)CO)C(=O)CCCn2cc(nn2)CO[C@H]1CN(C)C(=O)Nc1ccccc1C(F)(F)F | inactive
25 | C[C@@H]1CN([C@H](C)CO)C(=O)Cc2cc(NS(=O)(=O)c3cccs3)ccc2O[C@H]1CN(C)S(=O)(=O)c1cn(C)cn1 | inactive
26 | C[C@H]1CN([C@@H](C)CO)C(=O)Cc2cc(NS(=O)(=O)c3ccc(Cl)cc3)ccc2O[C@H]1CN(C)Cc1ccc(-c2ccccc2)cc1 | active
27 | O=C1N(Cc2ccccc2)Cc2ccccc2C[C@]12N=C(c1ccc(OCCCO)cc1)O[C@@H]2c1ccccc1 | inactive
28 | O=C(/C=C/c1ccc(O)c(O)c1)O[C@]1(C(=O)O)C[C@@H](O)[C@H](O)[C@H](O)C1 | inactive
29 | COc1ccc(NC(=O)Nc2ccc3c(c2)C(=O)N([C@@H](C)CO)C[C@@H](C)[C@@H](CN(C)CC2CCCCC2)OCCCC[C@@H](C)O3)cc1 | inactive
30 | Cc1noc(C)c1NC(=O)N(C)C[C@@H]1Oc2ccc(NS(C)(=O)=O)cc2CC(=O)N([C@H](C)CO)C[C@H]1C | inactive
31 | CN1C(=O)C[C@H](C(=O)O)[C@H]1c1cccnc1 | inactive
32 | C[C@H]1CCCCO[C@H](CN(C)C(=O)C2CCCCC2)[C@@H](C)CN([C@@H](C)CO)C(=O)c2cc(NS(=O)(=O)c3cccs3)ccc2O1 | inactive
33 | Cc1noc(C)c1NC(=O)N(C)C[C@@H]1Oc2ccc(NC(=O)Cn3cnnn3)cc2CC(=O)N([C@@H](C)CO)C[C@@H]1C | inactive
34 | C[C@@H]1CN([C@@H](C)CO)C(=O)c2cc(NC(=O)Cc3cn(C)c4ccccc34)ccc2O[C@H]1CN(C)Cc1ccc(C(=O)Nc2ccccc2N)cc1 | inactive
35 | NC(=O)CSc1ncn(-c2ccccc2)n1 | inactive
36 | C[C@@H]1CN([C@@H](C)CO)C(=O)c2cc(NC(=O)CCCCCC(=O)Nc3ccccc3N)ccc2O[C@H]1CN(C)C(=O)Nc1ccc(F)cc1 | inactive
37 | OC[C@H]1CC[C@@H]2O[C@H](CCc3ccc(C#CCc4ccccc4)cc3)[C@@H](n3cc(-c4ccccc4)nn3)C[C@@H]2O1 | inactive
38 | C[C@@H]1CCCCO[C@H](CN(C)Cc2ccc3c(c2)OCO3)[C@H](C)CN([C@@H](C)CO)C(=O)c2cc(NC(=O)Nc3cccc4ccccc34)ccc2O1 | active
39 | C[C@H](CO)N1C[C@H](C)[C@H](CN(C)C(=O)c2ccccc2)OCCCC[C@H](C)Oc2ccc(NC(=O)NC3CCCCC3)cc2C1=O | inactive
40 | Cc1ccc(S(=O)(=O)N(C)C[C@H]2Oc3ccc(NC(=O)CCCN(C)C)cc3CC(=O)N([C@@H](C)CO)C[C@@H]2C)cc1 | inactive
41 | O=C(N[C@@H]1C=C[C@@H](CC(=O)N2CCOCC2)O[C@@H]1CO)c1ccc2c(c1)OCO2 | inactive
42 | CCOc1cc2ncc(C#N)c(Nc3ccc(OCc4ccccn4)c(Cl)c3)c2cc1NC(=O)/C=C/[C@H]1CCCN1C | inactive

Row | SMILES | cytotoxicity call
43 | COc1ccccc1C#Cc1ccc2c(c1)O[C@@H](CN(C)Cc1ccncc1)[C@@H](C)CN([C@@H](C)CO)S2(=O)=O | inactive
44 | COc1ccc(S(=O)(=O)Nc2ccc3c(c2)CC(=O)N([C@@H](C)CO)C[C@@H](C)[C@H](CN(C)S(C)(=O)=O)O3)cc1 | inactive
45 | C[C@@H]1CN([C@H](C)CO)C(=O)Cc2cc(NC(=O)Nc3ccc(C(F)(F)F)cc3)ccc2O[C@H]1CN(C)Cc1ccc(Oc2ccccc2)cc1 | active
46 | Cc1ccc(S(=O)(=O)Nc2ccc3c(c2)C(=O)N([C@@H](C)CO)C[C@H](C)[C@H](CN(C)C(=O)Nc2ccc(C(F)(F)F)cc2)OCCCC[C@H](C)O3)cc1 | inactive
47 | COCC(=O)Nc1ccc2c(c1)C(=O)N(C)C[C@@H](OC)[C@H](C)CN(C(=O)CN1CCOCC1)[C@H](C)CO2 | inactive
48 | CN1C2CCC1CC(OC(c1ccccc1)c1ccccc1)C2.CS(=O)(=O)O (configuration not stated) | inactive
49 | Cc1ccc(S[C@]2(C(=O)NC(C)C)CC(=O)N(Cc3ccccc3C(F)(F)F)[C@@H]2c2ccc(CO)cc2)cc1 | inactive
50 | O=C(O)C1CCC1 | inactive
51 | COc1ccc(NC(=O)Nc2ccc3c(c2)C(=O)N([C@H](C)CO)C[C@@H](C)[C@@H](CN(C)Cc2ccc(Oc4ccccc4)cc2)O3)cc1 | inactive
52 | C[C@H](CO)N1C[C@H](C)[C@H](CN(C)Cc2ccc(C(F)(F)F)cc2)OCCCC[C@H](C)Oc2ccc(NC(=O)Nc3ccc4c(c3)OCO4)cc2C1=O | inactive
53 | C[C@@H]1CN([C@@H](C)CO)C(=O)c2cc(NC(=O)Nc3ccc(F)cc3)ccc2O[C@@H](C)CCCCO[C@@H]1CN(C)C(=O)CCCN(C)C | inactive
54 | COC(=O)CCCCCCC(=O)Nc1ccc(NC(=O)CCCC[P+](c2ccccc2)(c2ccccc2)c2ccccc2)cc1 | inactive
55 | COc1cccc(-c2cnc3c(c2)C(=O)N([C@H](C)CO)C[C@H](C)[C@H](CN(C)S(=O)(=O)c2cccs2)O3)c1 | inactive
56 | COc1ccc(NC(=O)Nc2ccc3c(c2)CC(=O)N([C@@H](C)CO)C[C@@H](C)[C@@H](CN(C)Cc2ccc(C(F)(F)F)cc2)O3)cc1 | inactive
57 | C[C@@H]1CN([C@H](C)CO)C(=O)Cc2cc(NC(=O)c3ccncc3)ccc2O[C@@H]1CN(C)S(=O)(=O)c1ccc(F)cc1 | inactive
58 | C[C@H](CO)N1C[C@H](C)[C@H](CN(C)S(=O)(=O)c2ccc(Cl)cc2)Oc2ccc(NC(=O)Nc3ccc(C(F)(F)F)cc3)cc2C1=O | active
59 | O=C(C[C@@H]1CC[C@@H]2[C@H](COC[C@@H](O)CN2S(=O)(=O)c2cccc(Cl)c2)O1)NCc1ccncn1 | inactive
60 | COc1c(OCCCN2CCOCC2)ccc2c1N=C(NC(=O)c1cnc(N)nc1)N1CCN=C21 | inactive
61 | O=C(O)CCNC(=O)c1cccc([N+](=O)[O-])c1 | inactive
62 | COc1ccc(S(=O)(=O)Nc2ccc3c(c2)C(=O)N([C@@H](C)CO)C[C@@H](C)[C@H](CN(C)Cc2ccc(Cl)c(Cl)c2)O3)cc1 | inactive
